Laboratory results as given in PubChem BioAssay.
A number with no mark means an inactive call. Activity calls are given as the source filed them. Unless noted, no stated cut-off is given here; in the data, active means inhibition above about 25%; inactive means the rest.

Molecular target: Nuclear receptor coactivator 1 (Homo sapiens) (UniProt Q15788)
Assay: SRC1 coactivator transcriptional activity inhibitors, confirmation, cell-based, luminescence, quadruplicate (AID 588820;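 active means mean inhibition above 46.68%, the untreated control wells mean plus 3 SD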;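 further: 0% = DMSO wells and 100% = gossypol 36 µM treated wells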)
Conditions: HEK293 GAL4-SRC1 luciferase reporter, at 3.6 µM, active compounds read high

Nuclear receptor coactivator 1 (Homo sapiens), sequence (Q15788 whole entry, looked up): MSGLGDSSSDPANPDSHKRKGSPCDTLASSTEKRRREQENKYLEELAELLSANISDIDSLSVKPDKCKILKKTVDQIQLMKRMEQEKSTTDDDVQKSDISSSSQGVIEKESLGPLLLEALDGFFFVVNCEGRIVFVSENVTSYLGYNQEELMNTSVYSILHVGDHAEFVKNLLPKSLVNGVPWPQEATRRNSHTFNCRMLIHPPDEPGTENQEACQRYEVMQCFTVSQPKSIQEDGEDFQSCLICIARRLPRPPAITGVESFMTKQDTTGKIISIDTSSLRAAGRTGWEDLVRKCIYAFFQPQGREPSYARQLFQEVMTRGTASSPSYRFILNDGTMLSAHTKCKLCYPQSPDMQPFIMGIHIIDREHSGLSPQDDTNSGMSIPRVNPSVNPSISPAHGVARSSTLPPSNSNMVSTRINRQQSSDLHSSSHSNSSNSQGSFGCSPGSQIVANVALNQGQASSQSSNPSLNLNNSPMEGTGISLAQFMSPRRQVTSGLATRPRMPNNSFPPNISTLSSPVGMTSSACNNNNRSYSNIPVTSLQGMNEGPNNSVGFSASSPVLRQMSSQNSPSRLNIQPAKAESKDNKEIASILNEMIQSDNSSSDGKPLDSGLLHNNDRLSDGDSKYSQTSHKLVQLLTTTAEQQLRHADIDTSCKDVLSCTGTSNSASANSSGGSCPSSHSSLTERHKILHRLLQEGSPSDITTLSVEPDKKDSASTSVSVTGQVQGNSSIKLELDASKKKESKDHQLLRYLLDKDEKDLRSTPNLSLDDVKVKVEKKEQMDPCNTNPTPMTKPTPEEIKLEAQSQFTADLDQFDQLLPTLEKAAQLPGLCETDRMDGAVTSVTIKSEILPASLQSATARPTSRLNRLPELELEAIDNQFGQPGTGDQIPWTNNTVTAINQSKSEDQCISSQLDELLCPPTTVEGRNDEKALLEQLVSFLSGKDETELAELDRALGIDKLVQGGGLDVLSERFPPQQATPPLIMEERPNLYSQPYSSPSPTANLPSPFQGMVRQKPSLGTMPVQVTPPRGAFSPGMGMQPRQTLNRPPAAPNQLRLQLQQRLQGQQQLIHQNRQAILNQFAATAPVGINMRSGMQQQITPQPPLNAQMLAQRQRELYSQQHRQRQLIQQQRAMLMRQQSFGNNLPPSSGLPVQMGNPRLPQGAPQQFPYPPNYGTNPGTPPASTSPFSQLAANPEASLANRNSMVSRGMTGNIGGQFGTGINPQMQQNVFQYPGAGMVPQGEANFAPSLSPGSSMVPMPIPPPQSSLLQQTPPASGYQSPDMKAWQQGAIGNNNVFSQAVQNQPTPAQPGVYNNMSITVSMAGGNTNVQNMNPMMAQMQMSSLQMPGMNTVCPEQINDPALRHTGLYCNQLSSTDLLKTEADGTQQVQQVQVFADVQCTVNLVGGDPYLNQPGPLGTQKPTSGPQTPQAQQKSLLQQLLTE

Row | SMILES | inhibition
1 | COc1ccc(OC)c(/C=N/NC(=O)c2cc3c(OC)cccc3[nH]2)c1 | -19.2%
2 | O=C(NC(=S)NCC1CCCO1)c1ccccc1[N+](=O)[O-] (stereo not given) | -12.7%
3 | Cc1nn(-c2ccccc2)c(C)c1NC(=O)COC(=O)C1CC(=O)N(CCc2ccccc2)C1 (stereo not given) | -14.4%
4 | Cc1cc(C)nc(-n2ncc(C#N)c2N)n1 | -18.5%
5 | O=c1ccc2c(ccc3ncccc32)o1 | 18.8%
6 | CCC(C)c1ccc(C(C)NC(=S)NCc2ccc(F)cc2)cc1 (stereo not given) | -3.08%
7 | Cc1cc2c(OCC(O)CNCc3ccco3)cccc2[nH]1 (stereo not given) | -14.2%
8 | Cc1sc2ncnc(N3CCC(C(=O)Nc4cc(S(C)(=O)=O)ccc4Cl)CC3)c2c1C | 14.9%
9 | CCN(CC)S(=O)(=O)c1cccc(C(=O)OCC(=O)Nc2ccc3c(c2)c2ccccc2n3CC)c1 | -11.9%
10 | CCCNC(=O)C1(C)CCCN(Cc2cccc(C#N)c2)C1 (stereo not given) | 36.4%
11 | Cc1sc2ncnc(N3CCN(C(=O)c4ccco4)CC3)c2c1C | -0.07%
12 | O=c1[nH]nnc2c1ncn2C1OC(CO)C(O)C1O (stereo not given) | 0.97%
13 | CSc1nccc(Oc2cncc(Cl)c2)n1 | 8.08%
14 | CC(=O)c1cccc(NC(=O)c2cc(Cl)sc2Cl)c1 | -60.7%
15 | CC1CC(C)CN(c2ncc3c(n2)CC(c2ccc(Cl)cc2)CC3=O)C1 (stereo not given) | -7.75%
16 | O=c1[nH]c(CSc2nc3ccccc3o2)nc2c1cnn2-c1ccccc1 | -22.6%
17 | CC[n+]1c(/C=C/Nc2ccccc2)oc2ccccc21 | 36.7%
18 | Cc1nc(N)c(C#N)c(-c2cccnc2)c1C | 46.4%
19 | CCOC(=O)c1[nH]c(C)c(C(=O)OCc2ccc(C)cc2)c1C | 4.43%
20 | Cc1ccc(C2C3=C(CC(C)(C)CC3=O)OC3=C2C(=O)CC(C)(C)C3)cc1 | 0%

Row | SMILES | inhibition
21 | COc1ccc([C@H]2CC(=O)C=C(c3ccnc4ccc(Cl)cc34)C2)cc1 | 2.04%
22 | O=C(NNC(=O)c1ccccc1O)c1ccc(Cl)c(S(=O)(=O)N2CCc3ccccc32)c1 | 8.03%
23 | c1ccc(-c2csc3ncnc(NCCN4CCOCC4)c23)cc1 | 27.7%
24 | O=C(COC(=O)CCC(=O)c1ccccc1)Nc1nnc(-c2ccccc2)o1 | -19.6%
25 | COc1ccc(C(C(=O)NCC2CCCO2)N(Cc2cccs2)C(=O)c2snc(C(N)=O)c2N)cc1 (stereo not given) | -52.6%
26 | CCN(CC(=O)Nc1c(F)cccc1F)C(=O)/C=C/c1ccc(S(=O)(=O)N2CCCCCC2)cc1 | -10.1%
27 | COc1ccc(NC(=O)c2ccccc2Cl)cc1NC(=O)CN1CCOCC1 | -11.8%
28 | Cc1csc(N=Cc2ccc([N+](=O)[O-])o2)n1 | 30.6%
29 | Cc1cc2nc(C3CCCCC3)c(Cc3cccc(F)c3)n2c(C)c1Br | 4.23%
30 | c1ccc(-c2cc(N3CCCCC3)nc(-c3ccccc3)n2)cc1 | -21.1%
31 | CC(C)Nc1ccc(Nc2ccnc3cc4ccccc4cc23)cc1 | 29.3%
32 | Cc1ccc(N2CC(C(=O)N3CCC(C(=O)NCCCOC(C)C)CC3)CC2=O)cc1 (stereo not given) | -30.7%
33 | Cc1ccc(S(=O)(=O)N(C)c2ccc(C(=O)N3CCN(Cc4ccc5c(c4)OCO5)CC3)cc2)cc1 | 9.2%
34 | O=C(NCCc1ccc(F)cc1)C(=O)NCC1CCCN1S(=O)(=O)c1ccccc1 (stereo not given) | -36.4%
35 | CC(=O)c1c(C)n(-c2ccc(C)cc2)c2ccc(O)cc12 | 35%
36 | O=C(Nc1ccc2c(c1)N(S(=O)(=O)c1cccs1)CCC2)c1c(F)cccc1F | -8.08%
37 | COc1ccc(C(=O)Oc2ccc(/C=N/NC(=O)c3ccccc3OC)cc2[N+](=O)[O-])cc1 | -11.5%
38 | CCN(CC)c1ccc(NC(=O)CSc2n[nH]c(-c3ccco3)n2)cc1 | -8.8%
39 | Cc1ccc2cc3cc(C(=O)NCc4ccco4)oc3nc2c1 | -10%
40 | Cc1cc(OCCCN2CCCC2)ccc1Cl | -14.7%

Tested on: not listed separately
Assay: VP16 transactivation inhibitors, counter-screen for SRC1 inhibitor project, cell-based, luminescence, high throughput (AID 588824)
Conditions: cell-based VP16 transactivation luciferase luminescence; at 3.6 µM; active compounds read high

Row | SMILES | inhibition
41 | COc1ccc(OC)c(/C=N/NC(=O)c2cc3c(OC)cccc3[nH]2)c1 | -10%
42 | O=C(NC(=S)NCC1CCCO1)c1ccccc1[N+](=O)[O-] (stereo not given) | -12%
43 | Cc1nn(-c2ccccc2)c(C)c1NC(=O)COC(=O)C1CC(=O)N(CCc2ccccc2)C1 (stereo not given) | 2.89%
44 | Cc1cc(C)nc(-n2ncc(C#N)c2N)n1 | 5.06%
45 | O=c1ccc2c(ccc3ncccc32)o1 | 8.67%
46 | CCC(C)c1ccc(C(C)NC(=S)NCc2ccc(F)cc2)cc1 (stereo not given) | -3.56%
47 | Cc1cc2c(OCC(O)CNCc3ccco3)cccc2[nH]1 (stereo not given) | -11.1%
48 | Cc1sc2ncnc(N3CCC(C(=O)Nc4cc(S(C)(=O)=O)ccc4Cl)CC3)c2c1C | 9.27%
49 | CCN(CC)S(=O)(=O)c1cccc(C(=O)OCC(=O)Nc2ccc3c(c2)c2ccccc2n3CC)c1 | 24.3%
50 | CCCNC(=O)C1(C)CCCN(Cc2cccc(C#N)c2)C1 (stereo not given) | 26% (active)
51 | Cc1sc2ncnc(N3CCN(C(=O)c4ccco4)CC3)c2c1C | 7.79%
52 | O=c1[nH]nnc2c1ncn2C1OC(CO)C(O)C1O (stereo not given) | 17.6%
53 | CSc1nccc(Oc2cncc(Cl)c2)n1 | 5.07%
54 | CC(=O)c1cccc(NC(=O)c2cc(Cl)sc2Cl)c1 | -30.6%
55 | CC1CC(C)CN(c2ncc3c(n2)CC(c2ccc(Cl)cc2)CC3=O)C1 (stereo not given) | 3.59%
56 | O=c1[nH]c(CSc2nc3ccccc3o2)nc2c1cnn2-c1ccccc1 | 4.42%
57 | CC[n+]1c(/C=C/Nc2ccccc2)oc2ccccc21 | 28.5% (active)
58 | Cc1nc(N)c(C#N)c(-c2cccnc2)c1C | 26.5% (active)
59 | CCOC(=O)c1[nH]c(C)c(C(=O)OCc2ccc(C)cc2)c1C | 5.19%
60 | Cc1ccc(C2C3=C(CC(C)(C)CC3=O)OC3=C2C(=O)CC(C)(C)C3)cc1 | 3.31%

Row | SMILES | inhibition
61 | COc1ccc([C@H]2CC(=O)C=C(c3ccnc4ccc(Cl)cc34)C2)cc1 | 29.2% (active)
62 | O=C(NNC(=O)c1ccccc1O)c1ccc(Cl)c(S(=O)(=O)N2CCc3ccccc32)c1 | 14.9%
63 | c1ccc(-c2csc3ncnc(NCCN4CCOCC4)c23)cc1 | 22.6%
64 | O=C(COC(=O)CCC(=O)c1ccccc1)Nc1nnc(-c2ccccc2)o1 | -8.55%
65 | COc1ccc(C(C(=O)NCC2CCCO2)N(Cc2cccs2)C(=O)c2snc(C(N)=O)c2N)cc1 (stereo not given) | -8.57%
66 | CCN(CC(=O)Nc1c(F)cccc1F)C(=O)/C=C/c1ccc(S(=O)(=O)N2CCCCCC2)cc1 | 6.23%
67 | COc1ccc(NC(=O)c2ccccc2Cl)cc1NC(=O)CN1CCOCC1 | -7.93%
68 | Cc1csc(N=Cc2ccc([N+](=O)[O-])o2)n1 | 32.2% (active)
69 | Cc1cc2nc(C3CCCCC3)c(Cc3cccc(F)c3)n2c(C)c1Br | 11.8%
70 | c1ccc(-c2cc(N3CCCCC3)nc(-c3ccccc3)n2)cc1 | -2.43%
71 | CC(C)Nc1ccc(Nc2ccnc3cc4ccccc4cc23)cc1 | 38% (active)
72 | Cc1ccc(N2CC(C(=O)N3CCC(C(=O)NCCCOC(C)C)CC3)CC2=O)cc1 (stereo not given) | -8.26%
73 | Cc1ccc(S(=O)(=O)N(C)c2ccc(C(=O)N3CCN(Cc4ccc5c(c4)OCO5)CC3)cc2)cc1 | 30% (active)
74 | O=C(NCCc1ccc(F)cc1)C(=O)NCC1CCCN1S(=O)(=O)c1ccccc1 (stereo not given) | -2.18%
75 | CC(=O)c1c(C)n(-c2ccc(C)cc2)c2ccc(O)cc12 | 19.8%
76 | O=C(Nc1ccc2c(c1)N(S(=O)(=O)c1cccs1)CCC2)c1c(F)cccc1F | -5.05%
77 | COc1ccc(C(=O)Oc2ccc(/C=N/NC(=O)c3ccccc3OC)cc2[N+](=O)[O-])cc1 | -0.66%
78 | CCN(CC)c1ccc(NC(=O)CSc2n[nH]c(-c3ccco3)n2)cc1 | -1.86%
79 | Cc1ccc2cc3cc(C(=O)NCc4ccco4)oc3nc2c1 | 36% (active)
80 | Cc1cc(OCCCN2CCCC2)ccc1Cl | -11.8%
